Source: PubChem BioAssay (several laboratories)
Sampled rows, rich in hits. Any-hit rate of the full collection: about 4.8%.
tim10-1 inh: growth inhibitors of tim10-1 mutant yeast, primary screen, luminescence, uHTS | AID 463190, 2010 | 330,000 tested, 2.2% active | S. cerevisiae tim10-1 ts strain growth, BacTiter-Glo, 24 h | inhibition, % at 20 µM;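 active means inhibition of at least 40%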;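 further: mutant grown at 25 °C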
TIM10 inh: growth inhibitors of isogenic TIM10 control yeast, primary screen, counter-screen for tim10-1 yeast inhibitor project, luminescence, uHTS; inhibition, % at 10 µM; 330,000 tested, 1.4% active; AID 463195, 2010; S. cerevisiae TIM10 strain growth, BacTiter-Glo luminescence, 24 h;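 active means inhibition of 40% or more at the single tested concentration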;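 further: wild-type TIM10 isogenic control strain grown at permissive 25 °C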
PfHsp90 yeast 2: growth inhibition of PfHsp90-expressing yeast, primary screen, antimalarial PfHsp90 inhibitor project, S. cerevisiae, BacTiter-Glo luminescence, single point, set 2 | BacTiter-Glo ATP, 48 h; yeast lacking PDR1 and PDR3 efflux regulators | inhibition, % at 9.4 µM | 310,000 tested, 0.32% active | AID 504621, 2011;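 active means every replicate shows inhibition above about 80%, whatever the replicate mean, limit read from the data; inconclusive means mean inhibition reaches the set limit but some replicate falls short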
NALP1 yeast inh: NALP1 inflammasome inhibitors in reconstituted yeast, colorimetric, S. cerevisiae, triplicate retest. inhibition, % at 10 µM. 280,000 tested, 0.61% active. S. cerevisiae NALP1/ASC/caspase-1 growth, X-gal OD620, 72 h; in the data active means inhibition mostly above about 24%, no sharp cut-off; inactive means mostly below about 32%
SKKanGAS inh: S. pyogenes SKKanGAS growth inhibitors in kanamycin, primary screen, streptokinase expression inhibitor project, SKKanGAS strain, BacTiter-Glo luminescence. 6 h. inhibition, % at 7.5 µM. 300,000 tested, 1.3% active. AID 1662, 2009;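 active means mean replicate score, as percent of positive control median, at least 50; inconclusive means mean below 50 but one replicate at or above 50; inactive means mean and every replicate below 50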;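 further: strain carries kanamycin resistance gene driven by streptokinase promoter and grows in 40 µg/ml kanamycin; loss of luminescence reflects streptokinase promoter inhibition or plain growth inhibition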
tim23-1 inh: growth inhibitors of tim23-1 mutant yeast, primary screen, luminescence, uHTS. 330,000 tested, 1.3% active. S. cerevisiae tim23-1 growth, BacTiter-Glo luminescence, 24 h. inhibition, % at 20 µM;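 active means growth inhibition of the mutant yeast at or above 50%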;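 further: temperature-sensitive mutant grown at 25 °C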
tim10-1 confirm: growth inhibitors of tim10-1 mutant yeast, confirmation, single concentration, luminescence, S. cerevisiae; shares compounds with tim10-1 inh; S. cerevisiae tim10-1 ts strain growth, BacTiter-Glo, 24 h; inhibition, % at 20 µM; 7,400 tested, 56% active; AID 463213, 2010;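 active means inhibition of yeast growth at or above a set limit in either of two repeat tests at 20 µM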;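 further: tim10-1 mutant grown at permissive 25 °C to find synthetic lethal compounds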
TIM10 conf: growth inhibitors of wild-type TIM10 yeast, confirmation, counter-screen for tim10-1 synthetic lethality project, single concentration, luminescence, S. cerevisiae. shares compounds with TIM10 inh. S. cerevisiae tim10 strain growth, BacTiter-Glo luminescence, 24 h. inhibition, % at 10 µM. 4,600 tested, 63% active. AID 463215, 2010;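 active means inhibition of yeast growth at or above a set limit in either of two replicates at 10 µM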; further: this counterscreen used the strain with wild-type TIM10
Of the large screens only hits and unclear results are named; the others gave an inactive call (follow-up assays come after a bar, where shown).

COc1ccc(C(=O)C2CCCN(C(=O)COc3ccc(C(C)=O)cc3)C2)cc1F (stereo not given)	none
COc1ccc(/C=C2\CCc3ccccc3C2=O)cc1Cn1nc(C)cc1C	tim10-1 inh 45.2, TIM10 inh 48.6 | tim10-1 confirm 36.8 | TIM10 conf 40.5
C[C@@H]1CC[C@]2(C(=O)O)CC[C@]3(C)C(=CCC4[C@]56CC[C@@](O)(OC5)C(C)(C)C6CC[C@]43C)C2[C@H]1C (stereo not given in full)	none (no result: NALP1 yeast inh, SKKanGAS inh)
CN(C)c1nc(N(C)C)nc(N2CCCCC2)n1	none
Cc1ccc(-c2cc3c(N=O)c4ccccc4c-3n[nH]2)cc1	tim10-1 inh 43, TIM10 inh 44 | tim10-1 confirm inactive | TIM10 conf 29
Cc1cccc2sc(N(CCCN(C)C)C(=O)c3ccc(S(=O)(=O)N4CCc5ccccc5C4)cc3)nc12	tim10-1 inh 40.6, TIM10 inh 40.0 | tim10-1 confirm inactive | TIM10 conf inactive
COCCn1c(Cc2cccn2C)nnc1SCC(=O)NCc1ccc2c(c1)OCO2	none
CCOC(=O)C1=CN(Cc2cccc(F)c2)S(=O)(=O)NC1c1ccc(F)c(Cl)c1 (stereo not given)	none (no result: NALP1 yeast inh, SKKanGAS inh)
Cc1ccc(S(=O)(=O)Nc2cc(=O)[nH]c(SCC(=O)Nc3cccc(C)c3)n2)cc1	none (no result: NALP1 yeast inh)
Cc1ccc2cc(C)c(N3CCN(c4ccccn4)CC3)nc2c1	tim10-1 inh 52.6, TIM10 inh 43.1 | tim10-1 confirm 33.6 | TIM10 conf 38.2
COc1ccc(N2CCN(C(=O)c3ccc4nc(N5CCCCC5)sc4c3)CC2)cc1	tim10-1 inh 43.5, TIM10 inh 40.1 | tim10-1 confirm 33.9 | TIM10 conf 33.1
O=C(Nc1ccccn1)c1ccc([N+](=O)[O-])o1	tim10-1 inh 44, TIM10 inh 44 | tim10-1 confirm 39 | TIM10 conf 35
CC1(C(=O)O)CCC(C(=O)NC2CCCCC2)C1(C)C (stereo not given)	none
O=C(Nc1cccc(Cl)c1)NC1CCCCC1	tim10-1 inh 41.4, TIM10 inh 49.5 (no result: PfHsp90 yeast 2) | tim10-1 confirm 32.5 | TIM10 conf inactive
O=C(Nc1cc(Sc2ccccn2)cc([N+](=O)[O-])c1)c1cccc(Cl)c1	tim10-1 inh 42.0, TIM10 inh 53.7 | tim10-1 confirm 34.2 | TIM10 conf inactive
CCOc1ccc(C(C)NC(=O)c2ccc3c(c2)NC(=O)C(C)S3)cc1OCC (stereo not given)	none (no result: PfHsp90 yeast 2, NALP1 yeast inh, SKKanGAS inh)
Cc1ccc(-c2csc3ncnc(Sc4nnc(CN5CCCCCC5=O)o4)c23)cc1	tim10-1 inh 40.1, TIM10 inh 55.5 | tim10-1 confirm 35.8 | TIM10 conf 38.8
O=C(COc1ccc(F)cc1)Nc1cc(Cl)ccc1-n1cncn1	none (no result: PfHsp90 yeast 2, NALP1 yeast inh)
Cc1nn(C)c(C(=O)Nc2ccc(S(=O)(=O)NC34CC5CC(CC(C5)C3)C4)cc2)c1Br	tim10-1 inh 53.9, TIM10 inh 57.8, PfHsp90 yeast 2 inconclusive, SKKanGAS inh 53.2 | tim10-1 confirm 44.5 | TIM10 conf inactive
CC(C)Nc1nc(NC(C)C)nc(N(C)C#N)n1	none
COc1cccc(-c2[nH]nc3c2C(c2ccc(C)o2)C(C#N)=C(N)O3)c1 (stereo not given)	tim10-1 inh 44.9, TIM10 inh 52.4 (no result: PfHsp90 yeast 2) | tim10-1 confirm inactive | TIM10 conf inactive
O=C(NCCSCc1c(F)cccc1Cl)Nc1ccccc1	none
Cc1ccc(NC(=O)Cn2c(=O)oc3ccccc32)c(C)c1	none
O=C(/C=C/c1ccccc1[N+](=O)[O-])Nc1cc(S(=O)(=O)N2CCOCC2)ccc1N1CCOCC1	none (no result: tim10-1 inh, TIM10 inh, NALP1 yeast inh, SKKanGAS inh, tim23-1 inh)
O=C(NCCS(=O)(=O)N1CCN(c2ccc(F)cc2)CC1)c1ccc(Br)o1	none
CCC(=O)N1CCc2cc(S(=O)(=O)N3CCN(c4ccccn4)CC3)ccc21	tim10-1 inh 43, TIM10 inh 44 | tim10-1 confirm 37 | TIM10 conf inactive
Oc1ccc(/C=N/Nc2nccnc2Cl)c(O)c1	tim10-1 inh 61.0, TIM10 inh 69.9 | tim10-1 confirm 28.4 | TIM10 conf 54.2
CS(=O)(=O)c1ccc(C(=O)OCc2nnc(-c3ccc(Cl)cc3)o2)cc1[N+](=O)[O-]	tim10-1 inh 59, TIM10 inh 51 (no result: PfHsp90 yeast 2) | tim10-1 confirm 56 | TIM10 conf 41
Cc1cc(C)nc(N2C(=O)CC(Cc3ccc(Cl)cc3)C2=O)n1 (stereo not given)	none
O=c1oc2ccccc2c(O)c1/C=C1\C=Nc2ccccc21	tim10-1 inh 65, TIM10 inh 69 | tim10-1 confirm 72 | TIM10 conf inactive
CCOc1ccc(Cl)cc1S(=O)(=O)n1nnc2ccccc21	tim10-1 inh 45.5, TIM10 inh 51.3 | tim10-1 confirm 42.0 | TIM10 conf inactive
O=C(c1cc(-c2ccc3c(c2)OCO3)on1)N1CCN(c2ccccc2)CC1	tim10-1 inh 41, TIM10 inh 44 (no result: PfHsp90 yeast 2) | tim10-1 confirm 31 | TIM10 conf 41
O=C(NC(=S)Nc1ccccc1N1CCCCC1)c1ccccc1	tim10-1 inh 48, TIM10 inh 60 | tim10-1 confirm 44 | TIM10 conf 47
O=S(=O)(c1cccc(-c2nc3ccccc3s2)c1)N1CCCC1	tim10-1 inh 48, TIM10 inh 44 | tim10-1 confirm 34 | TIM10 conf 42
COc1cc(C(=O)Nc2ccc(Cl)c([N+](=O)[O-])c2)cc(OC)c1OC	none
CC(C)c1ccc(NC(=O)C(c2ccc3c(c2)OCO3)N2CCCCC2)cc1 (stereo not given)	none
CC1=CC(C)C(C(=O)O)C(C(=O)Nc2cccnc2)C1 (stereo not given)	none
COc1cc2nc(CN3CCN(c4ncc(C(F)(F)F)cc4Cl)CC3)[nH]c(=O)c2cc1OC	none (no result: tim10-1 inh, TIM10 inh, PfHsp90 yeast 2, SKKanGAS inh, tim23-1 inh)
Cc1cc(C)c2sc(N(CCCN(C)C)C(=O)c3ccc(S(=O)(=O)N4CCCc5ccccc54)cc3)nc2c1	tim10-1 inh 54.0, TIM10 inh 51.4 (no result: NALP1 yeast inh) | tim10-1 confirm 41.0 | TIM10 conf 33.0
COc1ccc(NC(=O)COc2ncnc3ccccc23)cc1S(=O)(=O)N1CCOCC1	none
C=CCc1c(C)nc(-c2ccccc2)nc1Nc1ccccc1O	tim10-1 inh 47, TIM10 inh 63 | tim10-1 confirm 54 | TIM10 conf 54
Nc1nnc(SCCCC(=O)c2ccc(F)cc2)s1	none
CCOc1ccc(S(=O)(=O)N(CC)CC(=O)NCc2ccco2)cc1C	none
COc1ccc(NC(=O)COc2ccccc2C)cc1S(=O)(=O)N1CCCCC1	none (no result: PfHsp90 yeast 2, NALP1 yeast inh)
CN(C)CCCNS(=O)(=O)c1ccc(N2CCC(c3ccc(Cl)cc3)=N2)cc1	tim10-1 inh 58.9, TIM10 inh 51.7 (no result: PfHsp90 yeast 2) | tim10-1 confirm 39.9 | TIM10 conf 50.3
Cc1ccc2nsnc2c1NC(=O)c1ccc(-c2cc(Cl)ccc2Cl)o1	none
